CYP2C9 activ = human CYP2C9 activators, primary screen, biochemical, luminescence; Cytochrome P450 2C9 (Homo sapiens), P11712; recombinant CYP2C9, luciferin-H conversion; active compounds read high; factor 1 = untreated enzyme, 0 = blocked; activation factor at 5 µM; hit rate 1.4% among 96,000;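 active means activation factor of 2 or more for CYP2C9 at a 5 µM dose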;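 further: 0 = sulfaphenazole-blocked wells and 1 = vehicle-only wells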
CYP2C9 inhib = blockers of cytochrome P450 2C9 activity – biochemical, luminescence, ADME assay, primary screen; hit rate 20% among 96,000; P11712; inhibition, % at 5 µM; AID 777, 2007; CYP2C9 Supersomes, luciferin-H conversion;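 active means blocking of liver enzyme CYP2C9 beyond about 50% at 5 µM, limit read from the data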
CYP2C19 activ = human CYP2C19 activators, primary screen, biochemical, luminescence | recombinant CYP2C19, luciferin-H EGE luminescence; active compounds read high; 0 = fully inhibited enzyme, 1 = untreated enzyme | activation factor at 5 µM | 96,000 tested, under 10 active | AID 1025, 2008;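 active means activation factor of at least 2 at 5 µM in the primary screen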;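 further: 0 = wells with 2.5 mM tranylcypromine and 1 = vehicle-only wells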
Target sequence (P33261 whole entry, looked up): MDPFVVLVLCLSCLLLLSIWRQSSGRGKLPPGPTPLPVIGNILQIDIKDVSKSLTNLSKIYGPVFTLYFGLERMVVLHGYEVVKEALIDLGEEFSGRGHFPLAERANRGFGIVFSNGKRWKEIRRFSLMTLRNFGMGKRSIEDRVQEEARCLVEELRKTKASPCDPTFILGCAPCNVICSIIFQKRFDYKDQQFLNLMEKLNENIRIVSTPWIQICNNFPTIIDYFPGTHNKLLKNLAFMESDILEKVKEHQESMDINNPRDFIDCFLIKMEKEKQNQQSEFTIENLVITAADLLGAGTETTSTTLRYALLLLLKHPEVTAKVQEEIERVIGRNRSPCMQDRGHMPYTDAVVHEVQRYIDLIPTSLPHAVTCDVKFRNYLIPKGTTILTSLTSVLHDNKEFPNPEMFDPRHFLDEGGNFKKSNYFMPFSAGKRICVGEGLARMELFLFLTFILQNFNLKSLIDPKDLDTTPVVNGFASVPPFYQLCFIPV
Measles CPE = compounds protecting cells from measles virus cytopathic effect, primary screen, measles RdRp inhibitor project, single point, MLSMR library, absorbance; hit rate 1.5% among 140,000; Measles virus-infected cells, CPE protection; protection (pct of control), % at 4 µM; in the data active means protection mostly above about 24%, no sharp cut-off; inactive means mostly below about 26%
CYP2C19 inhib = blockers of cytochrome P450 2C19 activity – biochemical, luminescence, ADME assay, primary screen; inhibition, % at 5 µM; P33261; CYP2C19 Supersomes, luciferin-H EGE luminescence, 30 min; hit rate 21% among 96,000;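 active means CYP2C19 inhibition above a set limit at 5 µM in the primary screen, cut at about 50% in these data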;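 further: plate controls were negative control wells for no effect and 2.5 mM tranylcypromine positive control for full effect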
The depositor's hits bear a star; . = no result shown. Shown are actives, neighbours in structure and some others; about 22% of the full set was active somewhere.

SMILES	CYP2C9 activ	CYP2C9 inhib	CYP2C19 activ	Measles CPE	CYP2C19 inhib
Cc1ccc(S(=O)(=O)NC(C)(C)CSc2nnc(Nc3ccccc3)s2)cc1	0.9	9	0.6	26	36
CCC1CC(CSc2ncn[nH]2)OC1=O (configuration not stated)	0.9	13	0.9	14	6
N#Cc1ccsc1NC(=O)COc1ccc(-c2nnco2)cc1	0	95*	0.2	5	78*
Cc1ccc(-c2cc(C(=O)N/N=C/c3c(C)nn(C)c3C)c3ccccc3n2)cc1C	0	97*	0.2	20	81*
Cc1ccc(CNc2cc(-c3nn4c(C)nnc4s3)ccc2C)s1	0.5	54*	0.7	7	28
CC12CN(S(=O)(=O)c3ccccc3)CC(C)(CN(S(=O)(=O)c3ccccc3)C1)C2	0.9	8	0.9	9	12
COCCOC(=O)c1[nH]c2c(c1C)C(=O)CC(c1ccc(N(C)C)cc1)C2 (configuration not stated)	0.1	93*	0.1	11	88*
CCc1nc2ccc(C)cc2c(C(=O)Oc2cccc3cccnc23)c1C	0.5	51*	1.1	4	-10
Cc1ccc(N2C(=O)CC(c3ccsc3)C3=C2CC(C)(C)CC3=O)cc1 (configuration not stated)	0.7	33	0.6	3	40
O=C1CC(c2ccco2)Cc2nc(NCC3CCCO3)ncc21 (configuration not stated)	1	4	0.9	19	12
CCOc1cc(C2NC(=O)N(C)C(C)=C2C(=O)OC)cc(Br)c1O (configuration not stated)	0.1	86*	0.5	2	48
O=C(NCCCc1ccccc1)c1ccc(Br)o1	0.5	51*	0	11	96*
Cc1cccc(-n2nnc(C(=O)NCc3ccc4c(c3)OCO4)c2N)c1	0.8	17	0.7	8	28
COc1ccc(Cc2nnc(NC(=O)CSc3ccc(Cl)cc3)s2)cc1OC	.	.	.	3	.
CC(C)Oc1cccc(C(=O)Nc2ccccc2N2CCOCC2)c1	0.4	59*	0.6	11	38
CC1CCN(S(=O)(=O)c2ccc3c(c2)N(CC(=O)NCc2cccnc2)C(=O)CS3)CC1	.	.	.	4	.
COc1ccccc1NC(=O)C12CC3CC(C1)CC(c1ccc(C)cc1)(C3)C2	1	-4	0.4	4	57*
Cc1cccc(NC(=O)NC(C)C(c2cccs2)N2CCOCC2)c1 (configuration not stated)	0.6	44	0.2	16	83*
COc1ccc(CNS(=O)(=O)c2ccc(OC)cc2)cc1	1.3	-28	0.2	14	76*
CC1(C)CC(=O)N(c2ccccc2)C1(C)O (configuration not stated)	1.1	-15	1	9	4
CCOCCN1CCN(c2c(CC)c(C)nc3cc(-c4cc(OC)cc(OC)c4)nn23)CC1	.	.	.	6	.
CCOc1ccc(C(=O)N/N=C/c2ccc(-c3ccc(S(=O)(=O)Nc4ncccn4)cc3)o2)cc1	0.3	72*	0.9	11	13
CCCc1[nH]nc2c1C(c1ccc(O)cc1OCC)C(C#N)=C(N)O2 (configuration not stated)	0.5	53*	0.2	2	76*
CCCCNc1nc2ccccc2[nH]1	1.1	-15	0.8	20	18
CC(=O)N(/N=C1\Sc2ccccc2C1=O)c1ccccc1C	0.7	30	0.6	7	39
SMILES	CYP2C9 activ	CYP2C9 inhib	CYP2C19 activ	Measles CPE	CYP2C19 inhib
CNC(=O)CSc1nnnn1-c1cc(C)ccc1C	.	.	.	19	.
CCCCc1ccc(/C=C2\C(=O)ON=C2c2ccccc2)s1	.	.	.	20	.
NS(=O)(=O)c1cccnc1Nc1cccc(Cl)c1Cl	1	4	0.7	28	25
COc1cc(COc2ccc3c(C)c(Cc4ccccc4)c(=O)oc3c2C)cc(OC)c1OC	0.3	66*	0.4	28*	58*
Oc1ccc(N2CCN(C(c3cccnc3)c3nnnn3Cc3ccccc3)CC2)cc1 (configuration not stated)	0.4	57*	0.5	12	52*
Cn1c(=O)cc(OCCCC(=O)N2CCN(c3ccccc3)CC2)c2ccccc21	0.4	61*	0.2	8	80*
O=C(CCc1ccc(S(=O)(=O)NCCc2ccccc2)cc1)N1CCN(Cc2ccc3c(c2)OCO3)CC1	0.6	43	0.5	18	53*
CCOC(=O)c1sc(NC(C)=O)c(C(=O)OCC)c1C	0.8	24	0.7	7	27
CCc1nc2ccccc2c(C(=O)O)c1C	0.6	39	0.5	11	48
O=C(NCc1cccnc1)c1ccc(CN2CCc3ccccc3C2)cc1	.	.	.	7	.
CCCn1nnnc1NCc1ccccc1OCc1ccc(F)cc1	0.1	89*	0.1	3	88*
Cc1cc(-c2cccs2)n[nH]1	1.1	-14	1	37*	2
Cc1cc(S(=O)(=O)NCc2cccnc2)ccc1-n1cnnn1	1.2	-19	0.6	2	37
NS(=O)(=O)c1ccc(CCNCc2cc(Br)ccc2OCc2ccccc2)cc1	.	.	.	6	.
CC1=C(C(=O)OC(C)C)C(c2ccccn2)n2ncnc2N1 (configuration not stated)	1	5	1	19	4
Cc1occc1-c1nnc(SCCCC(=O)c2ccc(F)cc2)n1C	0.5	54*	0.3	3	72*
Cc1cc(C)n2c(SCc3ccccc3Cl)nnc2n1	2.8*	-178	0.6	2	37
CCOc1ccc(NC(=O)Cn2nnc(C(=O)NCCc3ccc(OC)c(OC)c3)c2N)cc1	0.2	79*	0.7	1	32
CC1Oc2ccccc2N(CC(=O)N2CCc3ccccc32)C1=O (configuration not stated)	0.4	56*	0.5	3	52*
Cc1cc(C)c(C)c(OCC(=O)NCC2CCCO2)c1 (configuration not stated)	1.6	-57	0.4	26	63*
CCn1c(SCC(=O)Nc2ccc(C(=O)OC)cc2)nnc1-c1cccs1	0.6	38	0.5	14	51*
COc1cc2c(cc1OC)C(c1ccc3c(c1)OCO3)C1=C(CC(C)(C)CC1=O)N2 (configuration not stated)	1	-2	1	25*	0
C=CCn1c(Cc2cccs2)nnc1SC/C=C/c1ccccc1	0.4	58*	0.3	6	70*
O=C(NCc1ccc2c(c1)OCO2)c1nn2cccnc2c1Cl	0.9	12	0.6	17	41
